Reference: the OligoGym collection

Target: GALNT12
Assay: pooled miR-30 sensor sort-seq; sequence = guide strand
Conditions: shRNA

Sequence	sensor-assay potency score (higher = more potent)
TCGATCACATCAATCACCGGGC	-0.0357
TATCACTGTAGTCATCTACAAG	-1.3
TGAACTTCTGATTCTCTGGGGC	0.682
TTCAGCTGCACGAACACTGTTG	-0.106
TATAGTCAAAGCAGTAGTCTGT	0.11
TTACTCACAGCAAACAGCCCAC	-0.133
TTTCTTCTCTTTGCACAGCGGG	-0.991
TTACACTGGAGCTTGTCCCGGA	0.473
TTCTTCTAGCAGGATATCCGGG	-0.589
TTCTTCTCTTTGCACAGCGGGT	-1.37
TAGTCCTTTGTTCTGGAGCATC	-1.37
TCTTCTAGCAGGATATCCGGGG	-0.323

Target: GALNT14
Assay: as above
Conditions: shRNA

Sequence	sensor-assay potency score (higher = more potent)
TTCCAGTCTGTTCTGGTCCAGG	-1.18
TTGGAAACAACCTCCATTCTTC	0.406
TCTTTTGGAAACAACCTCCATT	-0.288
ATTGCTGTCGGTCATCTCCATT	-1.29
AACAGCAGCACCGTGATCCAGA	-0.665
TTGACGACGATTTCCTTGCCGT	-0.222
TTTTGGTCCATTGCTGTCGGTC	-1.13
TATGATAGGAGTCCTGATGGGC	-0.477
TTGTCGATCACGAAGAGCCCTC	-0.543
TTCTTTTGGAAACAACCTCCAT	-0.965
TCATCTCTCAATGTAGTCCTGG	0.0167
TTGGTGTTCTTTATATACGTGT	-0.309
